The source of these data is ChEMBL document CHEMBL3988442, “University of Dundee, Small-Polar-MMV Screening Library” (2021).

The campaign covered roughly 48,000 compounds. About 13,000 (27%) showed an effect of 50% or more. The list shows a part of the results.

For the experiment, the system named is Wolbachia pipientis. As to the kind of experiment: Anti-Wolbachia Cell-Based Screen. It counts as functional. Also noted: scale not given: in the data most compounds retested in dose-response had high values. The note with it: 5 µM.
Consider `CC(CN(C)C(=O)c1cn(C)nc1-c1ccc(F)cc1F)C(=O)O` (stereo unspecified), for which the “Percent Effect” value stood at -1.433%.
With `CC(C)C(C(=O)N1CCCN(Cc2cnn(C)c2)CC1)n1cncn1` (stereo unspecified) the figure was -6.037%; with `CCC(CNS(C)(=O)=O)Oc1ccccc1C` (stereo unspecified), 8.016%.
Next, `CC1CCN(C(=O)c2cccc(CN3CCOCC3)c2)CC1`: 117.9%; `CCC(=O)N1CCN(Cc2cc(-c3ccncc3)nn2C)CC1`: -2.828%; `CCN1CCC(NC(=O)CN2CCCC2Cn2nc(C)cc2C)CC1` (stereo unspecified): -4.017%.
Next, `CC(O)CCN(C)c1nc2ccccc2c(=O)[nH]1` (stereo unspecified): 20.77%; `COC(=O)c1cccn1C1CCN(C(=O)c2ccc(C)cc2O)CC1`: 105.5%; `CCc1nc2ccccc2c(=O)n1CC1(O)CCN(C(=O)C(C)C)CC1`: 101.9%.
Take `Cc1c[nH]c(CN2CCCCC2CCN(C)C)c(C)c1=O` (stereo unspecified): the “Percent Effect” value is recorded as -7.535%.
Next, `Cc1cc(CC2COCCN(CCc3ccccc3)C2)ncn1` (stereo unspecified): 136.2%; `CN(Cc1cc(C[C@@H]2C[C@H](N)C2(C)C)no1)c1ccccc1`: 4.71%; `CCCc1nnc(N2CCCC(c3nnc(Cn4ccnc4)n3C)C2)s1` (stereo unspecified): 0.1518%.
Next, `COCC(=O)N1C[C@@H]2COC[C@]2(COC)C1`: -5.007%; `CC(NC(=O)Cn1ccnc1)c1ccc(OCC2CC2)c(F)c1` (stereo unspecified): 47.59%; `COC(=O)c1cccn1C1CCN(Cc2cccc(C(N)=O)c2)CC1`: 132.6%.
Next, `Cc1nc(N2CCN(C)CC2)ncc1C(=O)N1CCN(C)CC1`: 120.1%; `Cc1cccnc1CN1CCN(CC(=O)N(C)C)[C@@H]2CS(=O)(=O)C[C@@H]21`: 1.676%; `CN(C)S(=O)(=O)N(Cc1cscn1)c1ccccc1`: 6.938%.
For the molecule `CCS(=O)(=O)N1CCc2c(COCc3ccncc3)cncc2C1`, the “Percent Effect” value is 118.3%.
With `Cc1cc(CNCC2(O)CCCN(CCCc3ccccc3)C2=O)n[nH]1` (stereo unspecified) the figure was 11%; with `Cc1noc(C)c1CN1CCOC2(CCCN(c3ncccn3)C2)C1.O=C(O)C(F)(F)F` (stereo unspecified), 2.072%.
Next, `CC(C)CCN1C2(CCN(C(=O)CN(C)C)C2)c2ccccc2S1(=O)=O.O=C(O)C(F)(F)F` (stereo unspecified): 95.71%; `CC(=O)N1CCCN(C(=O)NC(C)c2ccc(C)o2)CC1` (stereo unspecified): -7.479%.
Turning to `CC1=CCN(C(=O)Nc2ccccc2N2CCOC2=O)CC1`, the “Percent Effect” value is on record as 8.909%.
With `COc1cc(CCC(=O)NC2CC2)ccc1OCC(F)(F)F` the figure was -6.568%.
With `CCC1CCCCN1Cc1ncc(-c2ccc(OC)cc2)o1` (stereo unspecified) the figure was -15.61%; with `Cc1cccc2[nH]c(C3CCN(C(=O)c4cccnn4)CC3)nc12`, 19.31%.
Next, `CN(Cc1cnccn1)C(=O)c1ccc(CSc2nnc[nH]2)o1`: -27.79%; `CC(=O)NCCNC(=O)Nc1ccc(C)cc1OCc1ccccc1`: -17.41%; `COc1ccccc1C(O)Cn1cc(C(=O)NCC2CC2)nn1` (stereo unspecified): -12.95%.
Take `O=C(O)C(F)(F)F.O=C(O)C(F)(F)F.c1cncc(CN2CCc3ncnc(C4CC4)c3CC2)c1`: the “Percent Effect” value was determined as 8.838%.
With `CCCC(=O)N1CC[C@@H]2[C@H](CC1)N(Cc1cccnc1)CCS2(=O)=O.O=C(O)C(F)(F)F.O=C(O)C(F)(F)F` the figure was -5.055%; with `O=C(Cc1ccsc1)N1CCC(n2nc(-c3ccco3)ccc2=O)CC1`, -9.761%; with `Cc1nc(N)ncc1C(=O)N1CCCC(CCc2ccc(F)cc2)C1` (stereo unspecified), 102.6%.
With `O=C(CCCc1ccccc1)Nc1cnc(N2CCOCC2)nc1` the figure was -16.01%.
With `O=C(CCCc1ccccn1)NCC(O)c1c(F)cccc1F` (stereo unspecified) the figure was 14.04%.
With `CCn1cc(NC(=O)c2cccc(OCC(F)(F)F)n2)cn1`, the “Percent Effect” value was determined as 10.55%.
Next, `CN(Cc1cn2c(n1)CN(C(=O)c1cccn1C)CC2)Cc1ccco1`: 10.07%.
On to `Oc1nc(C2CCN(Cc3ccccn3)CC2)cc2ccccc12`, for which the “Percent Effect” value was 103.3%.
With `COCCNC(=O)CCC1CCN(Cc2cccc(SC)c2)CC1` the figure was 4.456%.
For the molecule `CN(Cc1nc2ccccc2o1)CC1CCCN1c1cccnn1` (stereo unspecified), the “Percent Effect” value is recorded as 4.649%.
With `COC(=O)COc1c(F)cc(Br)cc1C(C)=O` the figure was 110.5%; with `CC(C)CC(=O)N1CC[C@@H]2[C@H](CC1)N(Cc1cccnc1)CCS2(=O)=O.O=C(O)C(F)(F)F.O=C(O)C(F)(F)F`, 108.2%; with `Fc1ccc(CN2CCCC3(COCCN(Cc4c[nH]nn4)C3)C2)cc1.O=C(O)C(F)(F)F.O=C(O)C(F)(F)F` (stereo unspecified), -5.043%.
Next, `O=C1CN(C(=O)c2ccc(F)cc2)CC(O)CN1Cc1cccs1` (stereo unspecified): 106.9%; `Cc1ccc(CNc2n[nH]c(C)n2)cc1`: 101.1%; `O=C(O)c1ccnc(-c2ccnc(NCCc3ccc(F)cc3)n2)c1`: -8.109%.
`CC(C)N(C)S(=O)(=O)N(Cc1cccs1)Cc1cccs1`: the “Percent Effect” value came to -8.549%.
With `Cc1nc(-c2ccc(S(=O)(=O)N3CCC=C(F)C3)cc2)co1`, the “Percent Effect” value is 3.194%.
In the case of `CCOc1ccc(CN2CCN(C(=O)c3ccc(C)n3C)CC2)cc1`, the “Percent Effect” value turned out to be 6.046%.
With `CN(C(=O)c1ccc[nH]1)C1CC(=O)N(Cc2ccccc2)C1=O` (stereo unspecified) the figure was -8.622%; with `O=S1(=O)CCC(n2nc(Cc3cccs3)nc2-c2cnccn2)C1` (stereo unspecified), -137.3%; with `O=c1[nH]c(CCN2CCCC(Cn3cncn3)C2)nc2ccccc12` (stereo unspecified), 2.487%.
Next, `CC1COCCN1Cc1nc(Cc2ccccc2)no1` (stereo unspecified): 106.6%; `N[C@H]1CN(C(=O)Cc2ccc(CO)cc2)C[C@@H]1C1CC1`: -4.225%.
Next, `CCc1ncc2c(n1)CN(CC(=O)Nc1ccncc1)CC2`: 110.2%; `O=C(NCCNc1cnccn1)N1CCCC(N2CCCC2)C1` (stereo unspecified): 106%; `COc1cnc(N2CCC(Oc3ccccc3OC)(C(=O)O)CC2)nc1`: -8.18%.
In the case of `Cc1cnn(C2CCCN(C(=O)CN(C)c3cnccn3)C2)c1` (stereo unspecified), the “Percent Effect” value amounted to 6.201%.
With `Cc1csc(C(Cc2ccsc2)NC(=O)c2cc(=O)n(C)c(=O)n2C)n1` (stereo unspecified) the figure was 142.4%; with `CC(=O)N1CCN(C[C@H]2CC[C@@H](Cc3ccc4c(c3)OCO4)O2)CC1`, 6.248%.
Regarding `Fc1cc(CNCCn2cccn2)ccc1-n1cncn1`, the “Percent Effect” value was -7.055%.
With `CCn1ccnc1CN1CCN(Cc2ccc(C)o2)[C@@H]2CS(=O)(=O)C[C@@H]21` the figure was 98.63%; with `CCN1CC(C(=O)N2CCc3cc(C(N)=O)n(C)c3C2)CCC1=O` (stereo unspecified), -10.45%.
For `CCC(=O)Nc1cccc(OCC(=O)N(C)Cc2cc(COC)[nH]n2)c1`, the “Percent Effect” value is on record as -13.78%.
With `CCC(C)N(Cc1ccncc1)Cc1cccc(Cn2cccn2)c1` (stereo unspecified), the “Percent Effect” value turned out to be -14.79%.
With `CCCN1CCC(Cc2nc(CN3CCN(C)CC3)no2)CC1` the figure was -14.74%; with `CN1CCCCC12CCN(C(=O)c1cccn1C)CC2.O=C(O)C(F)(F)F`, -9.83%.
Next, `COCC(=O)N1CC[C@]2(O)CCN(Cc3cccnc3OC)C[C@@H]2C1`: 17.33%.
With `Cc1nnc(NCC(c2ccco2)N(C)C)c(C#N)c1C` (stereo unspecified) the figure was 0.3665%; with `Cc1ccc(CNc2ccc(C(=O)N3CCNC(=O)C3)cn2)cc1`, 3.114%; with `CC(=O)NCc1cc(-c2cccs2)n(C2CCCC2)n1`, 97.9%.
Turning to `COc1ccc(N(C)C(=O)c2cccc(S(C)(=O)=O)c2)cn1`, the “Percent Effect” value was -2.349%.
`CC1(C)CCN(Cc2ccccc2-c2nc(C(C)(C)C)cc(=O)[nH]2)C1`: the “Percent Effect” value was -0.3128%.
With `O=C(Cc1csc(-c2ccc(Cl)cc2)n1)NC(C(=O)O)c1ccccc1` (stereo unspecified) the figure was 14.14%; with `O=C(Nc1ccc(F)cc1F)Nc1c[nH]c(=O)[nH]c1=O`, -7.625%; with `CCC(C)N(Cc1cccnc1)Cc1cc2c(cc1Cl)OCO2` (stereo unspecified), -26.91%.
Next, `Cc1n[nH]c(C2CN(C(=O)Cn3ccccc3=O)CCO2)n1` (stereo unspecified): -1.768%; `O=C(Nc1cccnc1)C1CCN(c2cc(-n3ccnc3)ncn2)CC1`: 4.084%; `Cc1nc(O)cc(CN2C[C@H](NC(=O)C3CCCC3)[C@@H](C3CC3)C2)n1`: 0%.
As to `CC(C)CN(Cc1nnc(-c2ccco2)o1)CC(C)C`, the “Percent Effect” value is reported as -6.92%.
For `Cc1c(NC(=O)NC2CCCC2)cccc1C(=O)N1CCSCC1`, the “Percent Effect” value is given as 1.099%.
Regarding `C=C(C)COCCNC(=O)Nc1cccc(Cn2nc(C)nc2C)c1`, the “Percent Effect” value is -4.389%.
With `O=C(CCn1cncn1)NC1(c2cccc(Br)c2)CCC1` the figure was 14.53%; with `O=C(N1CCN(c2ccccc2O)CC1)C1(O)Cc2ccccc2C1`, -7.176%; with `COc1cccc(S(=O)(=O)NC(=O)COC2CCCCC2)c1`, 79.48%.
Next, `Fc1ccc(-c2nnc(CN3CCOC(Cn4cncn4)C3)o2)cc1` (stereo unspecified): -1.88%; `Cc1nc(N2CCN(C)CC2)ncc1C(=O)N1CCC(O)(CO)CC1`: -3.993%.
Next, `CCc1nc(N)sc1C(=O)N1CCCC(CCc2ccccc2C)C1` (stereo unspecified): 1.755%; `CCOCc1nn(C)c2c1CN(Cc1cccs1)CC2.O=C(O)C(F)(F)F`: 87.87%; `Cc1nc(CN(C)C(=O)Nc2cccc(C)c2C)no1`: 98.94%.
Consider `Cn1ccnc(Nc2ccc3c(c2)CCN3C(=O)c2cccnc2)c1=O`, for which the “Percent Effect” value stood at -3.992%.
Next, `CCCn1nccc1-c1nccnc1CC1CCN(C(C)=O)CC1`: 113%.
With `CCOCC(=O)N1C[C@@H](O)[C@H](NC(C)=O)C1` the figure was 181%; with `Cc1ccc(N2C[C@H]3CCC[C@@H](CN4CCOCC4)[C@H]3C2)nn1.O=C(O)C(F)(F)F`, 7.309%; with `Cc1cnccc1NC(=O)CCc1ccsc1`, -8.034%.
With `Clc1cccc(OCCCN2CCOC(Cn3cncn3)C2)c1` (stereo unspecified) the figure was 125.7%; with `Fc1ccc(CN2CCCn3nnc(COCC4CC4)c3C2)cc1.O=C(O)C(F)(F)F`, -22.46%; with `Cn1nccc1C(=O)N1CCN(C(=O)C2CCC2)[C@@H]2CS(=O)(=O)C[C@@H]21`, -1.449%.
For the molecule `Cc1cccc(N2N=C(C(=O)NC(C)Cc3ccco3)CCC2=O)c1` (stereo unspecified), the “Percent Effect” value was determined as 19.33%.
For the molecule `CCCc1n[nH]c(C2CN(C(=O)Cn3ccccc3=O)CCO2)n1` (stereo unspecified), the “Percent Effect” value turned out to be 125.8%.
Next, `CCN(Cc1ccc2c(c1)OCCO2)C(=O)NCc1nncn1CC`: 99.19%; `Cc1ccn(Cc2nc(C(C)OCC(C)C)no2)c(=O)c1` (stereo unspecified): 12.04%; `CCOC(=O)CC(C)Nc1nc(C2CCCC2)nc2c1cnn2C` (stereo unspecified): -2.112%.
Take `O=C(NS(=O)(=O)c1cccc(C(F)(F)F)c1)c1cnsn1`: the “Percent Effect” value came out at 1.908%.
